Compound activity: PubChem BioAssay, National Center for Advancing Translational Sciences (NCATS)
Sampled rows, rich in hits. Any-hit rate of the full collection: about 19%.
DT40 TDP1 CPT – qHTS for Inhibitors of human tyrosyl-DNA phosphodiesterase 1 (TDP1): qHTS in cells in presence of CPT. Potency, µM (top dose mostly 46.2 µM), inactives show at the highest dose activity change, negative = growth inhibition, hits mostly inhibitors. chicken DT40 Tdp1-/-;hTDP1 cells + 20 nM CPT, ATP luminescence, 48 h. AID 686979, 2013. 12% of 420,000 active; also: potency is read from the fitted curve at half-maximal effect; nearly all actives have a fitted effect of over 55% in size
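Chicken DT40 Tdp1-/- cells stably complemented with human TDP1 were seeded at 400 cells/well in medium containing 20 nM camptothecin, exposed to pin-transferred compounds, and grown at 37 °C for at least 48 hr. Viability was read as ATP luminescence.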
HT1080 IDH1KD tx – qHTS for induction of synthetic lethality in tumor cells producing 2HG: qHTS for the HT-1080-IDH1KD cell line; HT-1080 IDH1 knockdown viability, ATP luminescence, 48 h; Potency, µM (titrated, usually from 46.1 µM), without a hit: at the top dose activity, negative = toxicity, actives largely listed as cytotoxic; 2% of 360,000 active; AID 686971, 2013;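 also: potency is read from the fitted curve at half-maximal effect; 0% = DMSO wells and -100% = cell-free medium wells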
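In this qHTS, HT-1080 cells depleted of IDH1 are exposed for 48 h at 37 °C to compound titrations. Toxicity is scored from CellTiter-Glo luminescence, with DMSO as full viability and medium alone as none.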
IL1B secr inh – qHTS for Inhibitors of Inflammasome Signaling: IL-1-beta AlphaLISA Primary Screen | activity change, % at 57.5 µM | 4.7% of 360,000 active | AID 743279, 2014 | THP-1 LPS/ATP IL-1B secretion, AlphaLISA, 16 h; stronger effect = lower value; in the data active = activity change below about -50%; inconclusive = mostly about -30% to -49%
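Secreted IL-1B measured by AlphaLISA bead assay after 16 h compound exposure of THP-1 cells; compounds (final up to 57.5 uM) added 1 h before LPS (250 ng/mL) and ATP (1.25 mM) stimulation; lower signal means less secretion.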
TDP1 cell noCPT – qHTS for Inhibitors of human tyrosyl-DNA phosphodiesterase 1 (TDP1): qHTS in cells in absence of CPT; DT40 Tdp1-/- hTDP1 cells, no CPT, ATP luminescence, 48 h; Potency, µM (titrated, usually from 46.2 µM), inactives show at the top dose activity change, negative = growth inhibition, hits mostly inhibitors; 15% of 420,000 active; also: potency is read from the fitted curve at half-maximal effect; nearly all actives have a fitted effect of over 55% in size
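Compound effects on proliferation are scored in DT40 Tdp1-/-;hTDP1 cells in the absence of CPT. ATP levels (CellTiter-Glo luminescence) are recorded after a ≥48 hr, 37 °C incubation.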
HT1080NT lethal – qHTS for induction of synthetic lethality in tumor cells producing 2HG: qHTS for the HT-1080-NT fibrosarcoma cell line; HT-1080-NT fibrosarcoma viability, CellTiter-Glo ATP luminescence, 48 h; 1.6% of 360,000 active; Potency, µM (doses to about 46.1 µM), for the others: at the highest dose activity, negative = less viability, actives largely listed as cytotoxic; AID 686970, 2013;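 also: NT is the 2HG producing partner of a matched IDH1 knockdown line; potency is read from the fitted curve at half-maximal effect; 0% = DMSO-treated cells and -100% = media-only wells without cells; nearly all actives have a fitted effect of over 55% in size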
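Viability by CellTiter-Glo luminescence after 48 h compound exposure at 37C of HT-1080-NT cells (750/well, RPMI, 5% FBS). % activity scaled between DMSO wells and medium-only wells, then curve-fitted and categorized by curve class.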
ELG1 repair inh – qHTS screen for small molecules that inhibit ELG1-dependent DNA repair in human embryonic kidney (HEK293T) cells expressing luciferase-tagged ELG1; HEK293T ELG1-luciferase reporter, luminescence, 16 h; DNA damage induced by 5-fluorouridine; AID 504467, 2011; 2.3% of 330,000 active; Potency, µM (highest dose often 46.1 µM), for the others: at the top dose activity change, negative = inhibition, actives largely listed as inhibitors; also: potency is read from the fitted curve at half-maximal effect; nearly all actives have a fitted effect of over 55% in size
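Step one: seed 2,000 cells per well. Step two: pin-transfer compound or DMSO alongside 5-fluorouridine. Step three: incubate 16 hr, 37 °C, 5% CO2. Step four: add ONE-Glo, wait 30 min, read luminescence.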
The depositor's hits bear a star; ? = inconclusive; . = no result shown. Unless noted, calls follow the shape of the dose curve; as a rule, active = well fitted curve in the direction sought with a large enough effect; inconclusive = small, poorly fitted or top-dose-only effect, or another doubt; inactive = no such curve, though single readings can be large; an effect the other way counts as inactive or inconclusive. Unless noted, % is scaled to controls: 0 for no effect and ±100 for the full control effect.

SMILES	DT40 TDP1 CPT	HT1080 IDH1KD tx	IL1B secr inh	TDP1 cell noCPT	HT1080NT lethal	ELG1 repair inh
C=CCn1c2ccccc2c2nnc(SCN3C(=O)c4ccccc4C3=O)nc21	-28%	-17%	-17	-24%	-11%	2%
CC(C)Oc1ccc(C(=O)N(Cc2ccco2)c2ccccn2)cc1	-26%	.	.	?	.	.
CN(Cc1ccccc1)c1nc2c(c(=O)[nH]c(=O)n2C)n1CCOc1ccccc1	?	?	-8	16µM*	-20%	?
COc1cc(O)c(C(CC(=O)N2CCN(c3ccccc3)CC2)c2ccc(N(C)C)cc2)c(OC)c1 (configuration not stated)	23µM*	-4%	-15	-20%	3%	0%
O=C1c2cccc3cccc(c23)C(=O)N1OS(=O)(=O)c1ccc(Br)cc1	?	7%	22	10µM*	6%	12%
C=CCN1C(=O)/C(=C\c2ccc(Oc3nc(N4CCOCC4)nc(N4CCOCC4)n3)c(OC)c2)SC1=S	?	6%	30	?	4%	?
COCCNC(=O)c1cc(Sc2ccc(F)cc2F)nc2ccccc12	-29%	.	.	-20%	.	.
COc1ccc(C2=Nc3ccc(OC(F)(F)F)cc3NC(c3cccnc3)=N2)cc1	10µM*	.	.	6.5µM*	.	.
Cc1ccc(C(=O)N/C(=C\c2ccco2)C(=O)NCc2cccnc2)cc1	4%	19%	21	-23%	15%	5%
O=C1C(=O)N(CC2CCCO2)C(c2ccccc2[N+](=O)[O-])/C1=C(/O)c1ccccc1 (configuration not stated)	6%	-4%	27	3%	-6%	8%
COc1cc(NC(=O)CNC(=O)Cn2cnc3sc(C)c(C)c3c2=O)cc(OC)c1OC	-8%	0%	1	?	4%	.
CCOC(=O)c1sc(=S)n(C)c1NC(=O)c1cccc(Br)c1	21µM*	?	-13	21µM*	?	13µM*
CCCCN(CC)CCCNC(=O)Cn1nc(CC)n2c(cc3sccc32)c1=O	-15%	.	.	?	.	.
CC1(C)C=Cc2c(ccc3c2OC[C@H](c2ccc(O)cc2O)C3)O1	13µM*	-8%	34	?	0%	?
Cc1ccc2c(c1)[C@H]1[C@H](CO2)[C@H](c2ccccc2)[C@]2(C)C(=O)N(C)CC(=O)N12	-1%	-1%	28	-15%	-5%	.
Oc1cccc(/C=N/N(Cc2ccccc2)c2ccccc2)c1	-25%	18µM*	-55*	?	?	?
CC(C)(C)[C@@H]1CCC(=O)N(CC[C@H](N=[N+]=[N-])c2ccccc2)CC1	?	1%	-24	18µM*	2%	?
c1ccc(-c2cc3c(N4CCOCC4)ncnc3s2)cc1	16µM*	?	-62*	15µM*	?	?
CCN(Cc1ccccc1)N=Nc1ccccc1	-16%	13%	38	-25%	4%	.
COc1ccccc1CNC(=O)COC(=O)c1ncc(Cl)c(Cl)c1Cl	3%	8%	-21	?	4%	3%
O=C(Cc1c(F)cccc1Cl)OCC(=O)N1CCN(c2ccccc2)CC1	18µM*	2%	-2	?	11%	7%
NC(=O)c1cc(NC(=O)c2cc(Br)c(Br)s2)cc(C(N)=O)c1	2%	25%	-6	5%	24%	2%
Cc1cccc(Nc2nn3c(=O)c4ccccc4nc3s2)c1	-3%	-10%	-18	-9%	-6%	?
O=C(NC12CC3CC(CC(C3)C1)C2)c1ccccc1	4%	5%	-14	2%	18%	4%
COc1ccc(C(c2c(O)cc(C)n(Cc3ccco3)c2=O)N2CCCCC2)cc1OC (configuration not stated)	-11%	.	.	-1%	.	.
SMILES	DT40 TDP1 CPT	HT1080 IDH1KD tx	IL1B secr inh	TDP1 cell noCPT	HT1080NT lethal	ELG1 repair inh
CCOC(=O)C1(CC2CC2)CCN(C(=O)c2cc(C)nc3ccc(CC)cc23)CC1	21µM*	-18%	-5	18µM*	-5%	?
CCCc1c(C)nc(N2CCN(c3ccccc3F)CC2)[nH]c1=O	-22%	8%	-19	-26%	12%	-9%
O=C1NC[C@H](CCCCN2C[C@H](Cc3ccc(O)cc3)N(Cc3ccccc3)C(=O)C2=O)N(CCc2ccccc2)C1=O	-3%	13%	22	-3%	11%	.
O=C(CN1C(=O)CCSc2ccc(S(=O)(=O)N3CCCC3)cc21)Nc1cccc(F)c1	13µM*	.	.	?	.	.
CCOC(=O)N1CCN(C(=O)c2ccc(CSc3ccc(Cl)cc3)cc2)CC1	?	?	-80*	7.3µM*	-25%	?
COc1ccc(Cl)cc1NS(=O)(=O)c1ccc2c(c1)NC(=O)CCS2	?	-9%	7	4.6µM*	4%	12%
CCOc1ccc(C(=O)NCc2nc(-c3ccc(Cl)cc3)no2)cc1OCC	-19%	.	.	?	.	.
CCN1C(=NCCCCO)N[C@@H](c2cccc(C(F)(F)F)c2)C(C(=O)OC)=C1C	?	-10%	-23	-20%	-8%	-12%
O=C(N/N=C/c1ccc(OC(=O)c2ccccc2)cc1)c1cccc(O)c1	?	0%	-8	16µM*	-16%	11%
CC(C)N(c1ccccc1)c1ccc(NC(=O)COC(=O)CCN2C(=O)c3cccc([N+](=O)[O-])c3C2=O)cc1	?	?	-24	16µM*	-27%	?
COc1ccc(NCc2nc3ccccc3n2CCOc2ccccc2)cc1	?	0%	-114*	?	-6%	?
